The record followed here is PMC5540273 (PLoS ONE, 2017).

The structures appear in SMILES notation.
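Further: KINOMEscan kinase panel screen.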

For the first experiment, the system named is NEK9. Particulars: concentration: 1 μM, replicates: in singlicate; n = 1.
`CC(C)c1nc(-c2ccc(F)c(NS(=O)(=O)c3c(F)cccc3F)c2)c(-c2ccnc(Nc3ccc(N4CCOCC4)nc3)n2)s1` [GSK1804250]: the “%Inh” value is 85%.

Regarding `Cc1ccc(-c2ccc3occ(-c4ccc(S(C)=O)cc4)c3c2)nn1` (stereo not shown), the “%Inh” value is 0%.

As for `Nc1ncnc2scc(-c3ccc(NC(=O)Cc4cc(F)ccc4F)cc3)c12.O=C(O)C(F)(F)F` [SB-731254-M], the “%Inh” value is given as 20%.

Regarding `COc1cc(Nc2nccc(N3CCC(NC(=O)Nc4ccc5c(c4)OCO5)C3)n2)cc(OC)c1OC` (stereo not shown) [GSK1379766], the “%Inh” value turned out to be 21%.

Regarding `O=C(Nc1n[nH]c2cc(-c3cccs3)ccc12)C1CC1` [SB-731284], the “%Inh” value came to 0%.

As for `Fc1cc(Cl)ccc1Nc1ccnc2cc(-c3ccc(CN4CCSCC4)o3)ccc12` [GW560106], the “%Inh” value amounted to 5%.

On to `COc1cccc(CC(=O)N2CCc3cc(-c4cn(C)c5ncnc(N)c45)ccc32)c1` [GSK2608899], for which the “%Inh” value is 25%.

As for `COc1ccc(C2=C(Nc3cccc(O)c3)C(=O)NC2=O)cc1` [SB-390766], the “%Inh” value is listed as 0%.

Turning to `Cc1ccc(O)cc1Nc1ccnc2cc(-c3ccc(CN4CCCCC4)o3)ccc12` [GW557777], the “%Inh” value came to 0%.

Regarding `Cc1ccc(C)c(NC(=O)Nc2ccc(C)c(-c3ccc(C(=O)Nc4ccncc4)cc3)c2)c1` [GSK1398473], the “%Inh” value is recorded as 7%.

For `Cc1cc(-c2ccnc(Nc3cccc(C#N)c3)n2)cc(C)c1O` [GSK1440913], the “%Inh” value came to 13%.

Regarding `Nc1ncc(-c2ccc3nccc(-c4ccncc4)c3c2)cc1S(=O)(=O)N1CCCCC1` [GSK1693850], the “%Inh” value is listed as 15%.

For another experiment, the system named is T1, NIK.
T1 construct: gene MAP3K14
Particulars: concentration: 1 μM, replicates: in singlicate; n = 1.
`CN1CCN(Cc2ccc(NC(=O)Nc3ccc(N(C)c4ccnc(Nc5ccc(CS(C)(=O)=O)cc5)n4)cc3)cc2)CC1.Cl` [GW827654]: the “%Inh” value stood at 0%.

Take `COc1cccc(-c2nc(-c3ccccc3)[nH]c2-c2ccncc2)c1` [SB-610250]: the “%Inh” value came out at 0%.

Turning to `CN(C)CCNS(=O)(=O)c1ccc(-c2ccnc3[nH]ccc23)cc1` [GSK977620], the “%Inh” value amounted to 0%.

For `N#CC1(c2cccc(C(=O)Nc3cccc(Oc4ccc5nc(NC(=O)C6CC6)sc5n4)c3)c2)CC1`, the “%Inh” value came out at 0%.

For the compound `CCNC(=O)/C=C/c1n[nH]c2cc(Sc3ccccc3C(=O)NC)ccc12`, the “%Inh” value was found to be 0%.

On to `CCn1cnc2c(NCc3ccccc3)ncnc21` [SKF-96418], for which the “%Inh” value was found to be 32%.

In the case of `CN(c1ccc2c(c1)nc(NCc1ccccc1)n2C)c1ccnc(Nc2ccc(CS(C)(=O)=O)cc2)n1.Cl` [GW811603], the “%Inh” value is listed as 33%.

`Cl.O=C(Nc1ccc(Oc2ccc3[nH]c(NC(=O)c4ccco4)nc3c2)cc1)Nc1cc(C(F)(F)F)ccc1F` [GW683134]: the “%Inh” value was determined as 13%.

With `Nc1ncc(-c2cn[nH]c2)c2scc(-c3ccc4c(c3)CCN4C(=O)Cc3ccccc3)c12` [GSK2593067], the “%Inh” value came out at 3%.

As to `Cc1ccc(NC(=O)c2ccc(Cl)c(Cl)c2)cc1-c1ccc(C(=O)Nc2ccncc2)cc1` [GSK1398460], the “%Inh” value was 0%.

For `COC(=O)Nc1nc2ccc(Oc3ccc(NC(=O)Nc4cc(C(F)(F)F)ccc4F)cc3)cc2[nH]1.Cl` [GW654607], the “%Inh” value was determined as 60%.

As for `COc1ccc(C)c(Nc2ccnc(Nc3ccc(-c4cnc[nH]4)cc3)n2)c1.Cl` [GW784041], the “%Inh” value is 0%.

Take `CCNc1nccc(-c2c(-c3ccc(F)cc3)ncn2C2CCN(C)CC2)n1`: the “%Inh” value stood at 0%.

As for `CS(=O)(=O)c1cccc(CNc2nc(Nc3ccc4c(c3)CCC(=O)N4)ncc2C(F)(F)F)c1`, the “%Inh” value was found to be 0%.

As to `Cc1ccc(NC(=O)c2ccnc(N3CCCCC3)c2)cc1-c1ccc(C(=O)NCC2CC2)cc1` [GW775610], the “%Inh” value is 15%.

Regarding `CN(C)c1ncnc2nc[nH]c12` [SKF-31736], the “%Inh” value is recorded as 51%.

For `Cc1ccc(Nc2ccnc(Nc3ccc(C)c(F)c3)n2)cc1O.Cl` [GW582868], the “%Inh” value was 10%.

As for `Cc1ccc(O)cc1Nc1ccnc2ccc(C(C)(C)C)cc12` [GW856805], the “%Inh” value came to 31%.

With `Cn1cc(-c2ccc3c(c2)CCN3C(=O)Cc2cc(F)cc(C(F)(F)F)c2)c2c(N)ncnc21` [GSK2635225], the “%Inh” value is 15%.

Turning to `CN(c1ccc(F)c(NC(=O)c2cccc(OC(C)(C)C#N)c2Cl)c1)c1ccc2nc(NC(=O)C3CC3)sc2n1`, the “%Inh” value turned out to be 0%.

Take `CC(C)NCC(Cc1ccccc1)NC(=O)c1cc(Br)c(-c2ccnc3[nH]ccc23)s1.Cl.Cl` (stereo not shown) [GSK1383281]: the “%Inh” value came out at 0%.

As to `CCOc1nccc(-c2c(-c3ccc(F)cc3)ncn2C2CCNCC2)n1` [SB-249175], the “%Inh” value is 5%.

With `CN(C)CCOc1ccc(-c2cc(-c3ccc(Cl)c(O)c3)c(-c3ccncc3)[nH]2)cc1.Cl.Cl` [SB-684387], the “%Inh” value is listed as 0%.

Consider `O=C(O)C(F)(F)F.O=c1[nH]ccc2nc(N[C@@H]3CCNC3)nc(Nc3cc(Cl)cc(Cl)c3)c12` [GSK2188764], for which the “%Inh” value stood at 64%.

As for `CNc1nccc(-c2ccc3c(N)n[nH]c3c2)n1` [GSK2206003], the “%Inh” value is given as 33%.

As to `CC(C)c1nc(-c2ccc(F)c(NS(=O)(=O)c3c(F)cccc3F)c2)c(-c2ccnc(Nc3ccc(N4CCOCC4)nc3)n2)s1` [GSK1804250], the “%Inh” value was determined as 9%.

For the compound `Cc1ccc(-c2ccc3occ(-c4ccc(S(C)=O)cc4)c3c2)nn1` (stereo not shown), the “%Inh” value was determined as 0%.

For the compound `Nc1ncnc2scc(-c3ccc(NC(=O)Cc4cc(F)ccc4F)cc3)c12.O=C(O)C(F)(F)F` [SB-731254-M], the “%Inh” value turned out to be 0%.

Consider `COc1cc(Nc2nccc(N3CCC(NC(=O)Nc4ccc5c(c4)OCO5)C3)n2)cc(OC)c1OC` (stereo not shown) [GSK1379766], for which the “%Inh” value is 20%.

`O=C(Nc1n[nH]c2cc(-c3cccs3)ccc12)C1CC1` [SB-731284]: the “%Inh” value is on record as 14%.

Turning to `Fc1cc(Cl)ccc1Nc1ccnc2cc(-c3ccc(CN4CCSCC4)o3)ccc12` [GW560106], the “%Inh” value was 28%.

Regarding `COc1cccc(CC(=O)N2CCc3cc(-c4cn(C)c5ncnc(N)c45)ccc32)c1` [GSK2608899], the “%Inh” value was determined as 0%.

In the case of `COc1ccc(C2=C(Nc3cccc(O)c3)C(=O)NC2=O)cc1` [SB-390766], the “%Inh” value is reported as 6%.

As to `Cc1ccc(O)cc1Nc1ccnc2cc(-c3ccc(CN4CCCCC4)o3)ccc12` [GW557777], the “%Inh” value was 0%.

Consider `Cc1ccc(C)c(NC(=O)Nc2ccc(C)c(-c3ccc(C(=O)Nc4ccncc4)cc3)c2)c1` [GSK1398473], for which the “%Inh” value is 4%.

For `Cc1cc(-c2ccnc(Nc3cccc(C#N)c3)n2)cc(C)c1O` [GSK1440913], the “%Inh” value is listed as 62%.

`Nc1ncc(-c2ccc3nccc(-c4ccncc4)c3c2)cc1S(=O)(=O)N1CCCCC1` [GSK1693850]: the “%Inh” value turned out to be 11%.
